32 compounds from PubChem BioAssay AID779 (Sanford-Burnham Center for Chemical Genomics, 2007) can be followed below.

Structures are written as SMILES. Values without a mark were called inactive. How the calls were made is not given here. Bounds are passed on as bounds.

This assay is described as follows: PLAP enzyme activity inhibition – biochemical, colorimetric, counter-screen, dose response (AID 779). The note with it: colorimetric OD read-out.
For `CCOC(=O)c1cc(OC(=O)c2ccccc2OC)n(-c2ccccc2)n1`, the IC50 is more than 50 µM.

In the case of `COc1ccc(N2Cc3cccc(C(=O)O)c3C2=O)cc1`, the IC50 was more than 50 µM. For `COc1ccc(N(C(=O)c2ccco2)S(=O)(=O)c2cc(Cl)c(Cl)cc2Cl)cc1`, the IC50 was more than 50 µM. `Cc1ccc(CNC(=O)CN2CCC(C(N)=O)CC2)cc1`: the IC50 was more than 50 µM. Take `Cc1cc(C)c2nc(N3CCCN(C(=O)c4ccco4)CC3)c(C#N)cc2c1`: the IC50 is more than 50 µM. `Cc1ccc(S(=O)(=O)/C(C#N)=C/c2c(N3CCOCC3)nc3ccccn3c2=O)cc1`: the IC50 was more than 50 µM. Regarding `CCN(CCNC(=O)C1CCCN(S(=O)(=O)CC)C1)c1ccccc1` (configuration not stated), the IC50 was more than 50 µM. Turning to `CCc1cccc2c(C(=O)CSc3nnc(-c4ccoc4C)n3C)c[nH]c12`, the IC50 is more than 50 µM. For `O=C(/C=C/c1ccccc1)c1cc(Br)ccc(=O)c1O`, the IC50 was more than 50 µM. On to `CCOC(=O)C1=C(C)N=c2s/c(=C/c3ccco3)c(=O)n2C1c1cccc(OC)c1` (configuration not stated), for which the IC50 is more than 50 µM. As for `CCN(CC)C(=O)CSc1nc2cc(OC)c(OC)cc2c(=O)n1Cc1ccc(Cl)cc1`, the IC50 is more than 50 µM. On to `FC(F)(F)c1nnc2c(Sc3ccccn3)nc3ccccc3n12`, for which the IC50 is more than 50 µM. As for `CCN(CC)CCCN(Cc1cc2cc3c(cc2[nH]c1=O)OCCO3)C(=O)Nc1ccccc1`, the IC50 was more than 50 µM. Take `COc1ccc2sc3ccccc3c(=O)c2c1OC`: the IC50 was more than 50 µM. The same measure for `COc1ccc(OC)c(NC(=O)CSc2nc3ccccc3cc2Cc2ccccc2)c1`: more than 50 µM. `CCN(CCCNC(=O)CN(C)S(=O)(=O)c1cccc2nsnc12)c1cccc(C)c1`: the IC50 was more than 50 µM. With `CC(C)(C)C(=O)c1sc2nc(-c3cccs3)cc(C(F)(F)F)c2c1N`, the IC50 was more than 50 µM.

Consider `COc1ccc(Cc2nnc(NC(=O)Cc3cccs3)s2)cc1`, for which the IC50 was more than 50 µM.

Regarding `CCC(C)COC(=O)C(C#N)c1nc2ccccc2nc1N1CCCCC1` (configuration not stated), the IC50 was more than 50 µM. On to `CSc1nc(NCCOCCO)c2sc3nc(-c4ccco4)c4c(c3c2n1)CCC4`, for which the IC50 was more than 50 µM.

With `Cc1cccc2cc(/C=C3\N=C(c4ccccc4)OC3=O)c(N3CCOCC3)nc12`, the IC50 is more than 50 µM. As to `COc1cc(C(Nc2ccccn2)c2ccc3ccc(C)nc3c2O)cc(OC)c1O` (configuration not stated), the IC50 was more than 50 µM. Turning to `Brc1ccc(-c2nnc(-c3cccc(Br)c3)o2)cc1`, the IC50 is more than 50 µM. As to `CCn1c(O)c(/C=N/N=C/c2ccccc2)c2ccc(C3=NNC(=O)CC3)cc21`, the IC50 was more than 50 µM. In the case of `Nc1ccc(Br)c2c1C(=O)c1ccccc1C2=O`, the IC50 was more than 50 µM.

Take `CC(C)CC(C(=O)Nc1oc(-c2ccco2)c(-c2ccco2)c1C#N)N1C(=O)c2ccccc2C1=O` (configuration not stated): the IC50 is more than 50 µM. Regarding `Cc1c(NC(=O)CCN2C(=O)c3ccccc3C2=O)c(=O)n(-c2ccccc2)n1C`, the IC50 is more than 50 µM. For the compound `Cc1nc(C)c(C(=O)Nc2nc3c(C)cccc3s2)o1`, the IC50 is more than 50 µM. The same measure for `Cc1ccsc1/C=C/C1=Cc2c(sc(NC(=O)CSc3n[nH]c(N)n3)c2C#N)C(C)(C)C1`: more than 50 µM; for `Cc1nn(-c2ccccc2)c2c1C(c1cccnc1)N1C=C(S(=O)(=O)N3CCCCC3)C=CC1=N2` (configuration not stated): more than 50 µM; for `CCN(CCO)c1nc(SC)nc2c1sc1nc(-c3ccco3)c3c(c12)CCC3`: more than 50 µM. Take `Cc1cc(C)n(CNc2nc(C(F)(F)F)cs2)n1`: the IC50 was more than 50 µM.
